# Source: ChEMBL document CHEMBL1961873, “Compounds: GSK PKIS; Assays: Nanosyn kinase panel” (2012)
# Legend:
# [1] = target: Sphingosine kinase 1 (Homo sapiens) (UniProt Q9NYA1); details: at 1 µM;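 also: mean SPHK1 inhibition value reported from the GSK PKIS kinase panel screen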
# [2] = target: T1, Sphingosine kinase 2 (Homo sapiens) (UniProt Q9NRA0); details: at 0.1 µM
# T1 sequence (whole entry): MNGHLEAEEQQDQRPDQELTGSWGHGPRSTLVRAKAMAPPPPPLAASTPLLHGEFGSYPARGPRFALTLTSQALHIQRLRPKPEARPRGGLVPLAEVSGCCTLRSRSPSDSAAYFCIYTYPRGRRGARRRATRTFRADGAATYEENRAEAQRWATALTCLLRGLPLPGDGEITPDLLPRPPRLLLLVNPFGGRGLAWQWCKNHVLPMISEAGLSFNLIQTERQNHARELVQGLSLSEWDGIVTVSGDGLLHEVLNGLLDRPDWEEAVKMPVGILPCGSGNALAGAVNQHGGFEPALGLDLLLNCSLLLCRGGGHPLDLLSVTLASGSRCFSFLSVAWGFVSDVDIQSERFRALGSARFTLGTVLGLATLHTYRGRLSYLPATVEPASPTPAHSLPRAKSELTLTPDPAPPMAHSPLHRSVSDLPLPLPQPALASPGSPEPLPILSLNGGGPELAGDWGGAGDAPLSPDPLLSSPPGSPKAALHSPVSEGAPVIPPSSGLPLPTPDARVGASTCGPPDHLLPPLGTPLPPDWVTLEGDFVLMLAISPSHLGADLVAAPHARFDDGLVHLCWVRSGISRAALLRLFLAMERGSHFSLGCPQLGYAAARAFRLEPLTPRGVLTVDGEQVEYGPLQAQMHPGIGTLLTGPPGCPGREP
# [3] = target: T1, Sphingosine kinase 2 (Homo sapiens); details: at 1 µM
# [4] = target: Casein kinase II subunit alpha (Homo sapiens) (UniProt P68400); details: at 0.1 µM
# Sequence of Casein kinase II subunit alpha (Homo sapiens) (P68400 whole entry, looked up): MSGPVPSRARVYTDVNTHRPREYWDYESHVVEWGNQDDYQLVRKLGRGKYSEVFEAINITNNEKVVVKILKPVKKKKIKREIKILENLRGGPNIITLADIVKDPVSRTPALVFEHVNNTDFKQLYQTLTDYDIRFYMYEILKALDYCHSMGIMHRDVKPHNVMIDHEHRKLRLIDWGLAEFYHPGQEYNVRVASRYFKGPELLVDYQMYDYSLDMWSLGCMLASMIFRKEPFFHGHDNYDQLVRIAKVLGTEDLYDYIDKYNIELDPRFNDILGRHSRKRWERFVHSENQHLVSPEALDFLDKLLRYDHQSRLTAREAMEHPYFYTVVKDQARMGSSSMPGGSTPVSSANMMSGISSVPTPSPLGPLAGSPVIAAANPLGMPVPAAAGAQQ
# [5] = target: Casein kinase II subunit alpha (Homo sapiens) (UniProt P68400); details: at 1 µM
# [6] = target: T2, Inhibitor of nuclear factor kappa-B kinase subunit alpha (Homo sapiens) (UniProt O15111); details: at 0.1 µM
# T2 sequence (whole entry): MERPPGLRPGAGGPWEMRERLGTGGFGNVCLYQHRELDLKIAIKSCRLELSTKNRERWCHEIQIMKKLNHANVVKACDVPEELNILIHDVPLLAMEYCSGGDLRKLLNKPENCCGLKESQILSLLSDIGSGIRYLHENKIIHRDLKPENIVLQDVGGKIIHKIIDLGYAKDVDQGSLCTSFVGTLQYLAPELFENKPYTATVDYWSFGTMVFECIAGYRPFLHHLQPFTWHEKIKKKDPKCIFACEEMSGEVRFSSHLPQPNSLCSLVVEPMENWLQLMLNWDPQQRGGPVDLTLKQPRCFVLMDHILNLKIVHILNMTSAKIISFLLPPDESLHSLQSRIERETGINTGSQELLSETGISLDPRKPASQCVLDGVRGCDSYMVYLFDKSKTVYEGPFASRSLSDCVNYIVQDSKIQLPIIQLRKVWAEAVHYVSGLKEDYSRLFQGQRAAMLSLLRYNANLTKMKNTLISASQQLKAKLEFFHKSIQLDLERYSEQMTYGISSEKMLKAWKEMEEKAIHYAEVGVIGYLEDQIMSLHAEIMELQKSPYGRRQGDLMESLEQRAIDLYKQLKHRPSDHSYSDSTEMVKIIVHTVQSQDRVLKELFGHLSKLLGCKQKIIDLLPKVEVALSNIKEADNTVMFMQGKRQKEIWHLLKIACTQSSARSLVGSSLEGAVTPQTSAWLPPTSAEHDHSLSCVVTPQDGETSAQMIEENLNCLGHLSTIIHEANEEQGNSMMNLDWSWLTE
# [7] = target: T2, Inhibitor of nuclear factor kappa-B kinase subunit alpha (Homo sapiens); details: at 1 µM
# [8] = target: T3, Inhibitor of nuclear factor kappa-B kinase subunit beta (Homo sapiens) (UniProt O14920); details: at 0.1 µM
# T3 sequence (whole entry): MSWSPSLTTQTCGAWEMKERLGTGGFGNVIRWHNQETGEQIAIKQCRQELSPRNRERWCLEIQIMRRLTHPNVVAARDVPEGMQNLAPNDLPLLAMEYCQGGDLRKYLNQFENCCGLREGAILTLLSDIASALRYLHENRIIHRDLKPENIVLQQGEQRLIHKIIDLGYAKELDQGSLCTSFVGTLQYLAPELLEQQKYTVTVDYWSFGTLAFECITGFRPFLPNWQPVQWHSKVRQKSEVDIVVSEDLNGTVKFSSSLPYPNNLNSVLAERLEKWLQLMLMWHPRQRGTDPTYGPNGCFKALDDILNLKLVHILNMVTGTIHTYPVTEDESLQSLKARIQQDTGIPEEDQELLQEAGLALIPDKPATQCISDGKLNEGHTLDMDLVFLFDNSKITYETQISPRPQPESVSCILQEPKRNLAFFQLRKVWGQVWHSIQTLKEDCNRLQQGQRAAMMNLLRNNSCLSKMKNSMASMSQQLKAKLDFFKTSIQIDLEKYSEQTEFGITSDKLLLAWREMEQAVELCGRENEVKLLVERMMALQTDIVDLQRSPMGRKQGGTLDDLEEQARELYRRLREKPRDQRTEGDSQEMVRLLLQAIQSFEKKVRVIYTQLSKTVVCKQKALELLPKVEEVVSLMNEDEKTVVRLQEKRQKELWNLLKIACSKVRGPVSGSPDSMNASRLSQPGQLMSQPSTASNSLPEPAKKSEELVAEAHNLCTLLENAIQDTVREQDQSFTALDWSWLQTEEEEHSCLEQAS
# [9] = target: T3, Inhibitor of nuclear factor kappa-B kinase subunit beta (Homo sapiens); details: at 1 µM
# [10] = target: T4, Inhibitor of nuclear factor kappa-B kinase subunit epsilon (Homo sapiens) (UniProt Q14164); details: at 0.1 µM
# T4 sequence (whole entry): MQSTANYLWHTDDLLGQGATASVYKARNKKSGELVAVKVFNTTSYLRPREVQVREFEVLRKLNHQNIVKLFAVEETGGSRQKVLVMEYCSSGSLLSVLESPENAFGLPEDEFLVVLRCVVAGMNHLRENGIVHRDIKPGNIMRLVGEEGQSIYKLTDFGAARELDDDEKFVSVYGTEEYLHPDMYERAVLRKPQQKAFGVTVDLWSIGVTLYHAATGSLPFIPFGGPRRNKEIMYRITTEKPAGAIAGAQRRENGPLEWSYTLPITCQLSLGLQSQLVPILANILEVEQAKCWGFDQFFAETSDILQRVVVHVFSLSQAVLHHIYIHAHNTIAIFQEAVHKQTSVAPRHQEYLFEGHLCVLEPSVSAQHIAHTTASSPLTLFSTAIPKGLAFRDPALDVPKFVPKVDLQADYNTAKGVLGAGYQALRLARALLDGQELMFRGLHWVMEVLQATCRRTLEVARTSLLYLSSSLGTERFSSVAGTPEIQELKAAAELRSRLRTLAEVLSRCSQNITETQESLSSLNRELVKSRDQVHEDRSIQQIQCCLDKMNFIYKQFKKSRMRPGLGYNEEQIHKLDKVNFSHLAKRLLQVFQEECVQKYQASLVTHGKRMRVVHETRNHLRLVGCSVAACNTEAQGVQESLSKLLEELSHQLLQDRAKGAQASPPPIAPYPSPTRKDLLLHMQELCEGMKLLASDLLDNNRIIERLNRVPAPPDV
# [11] = target: T4, Inhibitor of nuclear factor kappa-B kinase subunit epsilon (Homo sapiens); details: at 1 µM
# [12] = target: T5, Serine/threonine-protein kinase Nek1 (Homo sapiens) (UniProt Q96PY6); details: at 0.1 µM
# T5 sequence (whole entry): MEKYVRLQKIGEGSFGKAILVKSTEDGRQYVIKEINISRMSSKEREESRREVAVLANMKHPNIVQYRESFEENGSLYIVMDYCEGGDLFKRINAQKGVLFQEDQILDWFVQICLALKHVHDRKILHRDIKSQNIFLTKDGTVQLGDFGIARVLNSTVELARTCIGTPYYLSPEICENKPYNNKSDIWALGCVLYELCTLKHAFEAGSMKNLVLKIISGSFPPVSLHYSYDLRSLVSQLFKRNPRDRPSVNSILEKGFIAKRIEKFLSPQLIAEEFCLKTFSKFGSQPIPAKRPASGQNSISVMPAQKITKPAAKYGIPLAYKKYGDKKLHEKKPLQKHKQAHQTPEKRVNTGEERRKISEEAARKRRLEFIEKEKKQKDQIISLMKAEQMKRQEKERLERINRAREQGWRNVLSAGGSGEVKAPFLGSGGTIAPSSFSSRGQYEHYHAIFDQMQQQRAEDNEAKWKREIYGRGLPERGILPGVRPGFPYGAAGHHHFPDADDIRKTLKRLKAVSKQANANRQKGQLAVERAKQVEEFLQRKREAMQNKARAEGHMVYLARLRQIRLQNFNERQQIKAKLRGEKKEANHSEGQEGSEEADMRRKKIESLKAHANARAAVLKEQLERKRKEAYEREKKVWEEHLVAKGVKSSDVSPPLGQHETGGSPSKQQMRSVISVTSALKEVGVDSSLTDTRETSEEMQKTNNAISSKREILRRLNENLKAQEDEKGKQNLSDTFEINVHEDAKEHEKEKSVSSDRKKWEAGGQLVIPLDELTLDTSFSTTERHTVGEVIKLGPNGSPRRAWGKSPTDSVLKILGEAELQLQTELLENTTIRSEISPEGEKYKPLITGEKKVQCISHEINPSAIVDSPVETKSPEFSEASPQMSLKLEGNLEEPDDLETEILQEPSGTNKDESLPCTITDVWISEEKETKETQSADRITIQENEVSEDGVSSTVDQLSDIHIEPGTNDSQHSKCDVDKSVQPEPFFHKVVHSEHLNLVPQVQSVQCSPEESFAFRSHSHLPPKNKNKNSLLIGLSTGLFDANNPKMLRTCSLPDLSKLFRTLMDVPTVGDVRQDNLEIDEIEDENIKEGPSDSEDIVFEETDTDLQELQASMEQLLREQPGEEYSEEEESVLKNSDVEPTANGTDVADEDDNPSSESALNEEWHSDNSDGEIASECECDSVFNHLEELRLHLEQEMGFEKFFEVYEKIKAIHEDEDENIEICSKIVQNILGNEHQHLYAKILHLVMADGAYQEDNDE
# [13] = target: T5, Serine/threonine-protein kinase Nek1 (Homo sapiens); details: at 1 µM
# [14] = target: T6, Serine/threonine-protein kinase Nek2 (Homo sapiens) (UniProt P51955); details: at 0.1 µM
# T6 sequence (whole entry): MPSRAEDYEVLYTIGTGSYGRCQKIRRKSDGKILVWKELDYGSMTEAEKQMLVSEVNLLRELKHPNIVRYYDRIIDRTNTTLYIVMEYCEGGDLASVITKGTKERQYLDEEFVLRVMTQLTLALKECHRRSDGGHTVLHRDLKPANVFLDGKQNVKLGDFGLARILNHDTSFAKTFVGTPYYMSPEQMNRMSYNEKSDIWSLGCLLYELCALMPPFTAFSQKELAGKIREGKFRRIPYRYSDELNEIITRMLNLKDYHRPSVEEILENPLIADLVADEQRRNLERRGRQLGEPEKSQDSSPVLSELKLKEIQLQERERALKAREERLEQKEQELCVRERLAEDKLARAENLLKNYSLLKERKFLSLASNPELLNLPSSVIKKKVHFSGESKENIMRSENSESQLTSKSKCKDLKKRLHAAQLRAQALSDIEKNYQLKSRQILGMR
# [15] = target: T6, Serine/threonine-protein kinase Nek2 (Homo sapiens); details: at 1 µM
# [16] = target: Serine/threonine-protein kinase Nek6 (Homo sapiens) (UniProt Q9HC98); details: at 0.1 µM
# Sequence of Serine/threonine-protein kinase Nek6 (Homo sapiens) (Q9HC98 whole entry): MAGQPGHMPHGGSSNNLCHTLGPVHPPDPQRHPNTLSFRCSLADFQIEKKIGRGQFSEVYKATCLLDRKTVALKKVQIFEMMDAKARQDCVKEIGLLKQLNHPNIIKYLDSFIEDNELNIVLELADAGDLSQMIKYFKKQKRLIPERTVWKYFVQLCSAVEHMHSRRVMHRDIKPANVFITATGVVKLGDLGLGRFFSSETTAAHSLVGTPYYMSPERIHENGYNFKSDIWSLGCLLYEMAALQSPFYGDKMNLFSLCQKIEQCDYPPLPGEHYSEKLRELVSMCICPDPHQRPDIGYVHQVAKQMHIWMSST
# [17] = target: Serine/threonine-protein kinase Nek6 (Homo sapiens) (UniProt Q9HC98); details: at 1 µM
# [18] = target: Serine/threonine-protein kinase Nek7 (Homo sapiens) (UniProt Q8TDX7); details: at 0.1 µM
# Sequence of Serine/threonine-protein kinase Nek7 (Homo sapiens) (Q8TDX7 whole entry, looked up): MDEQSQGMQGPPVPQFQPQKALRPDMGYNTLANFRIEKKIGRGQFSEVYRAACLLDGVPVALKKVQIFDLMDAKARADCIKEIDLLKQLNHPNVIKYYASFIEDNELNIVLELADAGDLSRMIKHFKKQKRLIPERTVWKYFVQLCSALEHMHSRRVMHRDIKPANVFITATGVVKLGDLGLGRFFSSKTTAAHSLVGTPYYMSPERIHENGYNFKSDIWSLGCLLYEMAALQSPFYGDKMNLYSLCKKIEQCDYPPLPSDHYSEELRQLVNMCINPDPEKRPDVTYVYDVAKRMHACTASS
# [19] = target: Serine/threonine-protein kinase Nek7 (Homo sapiens) (UniProt Q8TDX7); details: at 1 µM
# [20] = target: T7, Serine/threonine-protein kinase Nek9 (Homo sapiens) (UniProt Q8TD19); details: at 0.1 µM;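 also: reported value is the mean percent inhibition of NEK9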
# T7 sequence (whole entry): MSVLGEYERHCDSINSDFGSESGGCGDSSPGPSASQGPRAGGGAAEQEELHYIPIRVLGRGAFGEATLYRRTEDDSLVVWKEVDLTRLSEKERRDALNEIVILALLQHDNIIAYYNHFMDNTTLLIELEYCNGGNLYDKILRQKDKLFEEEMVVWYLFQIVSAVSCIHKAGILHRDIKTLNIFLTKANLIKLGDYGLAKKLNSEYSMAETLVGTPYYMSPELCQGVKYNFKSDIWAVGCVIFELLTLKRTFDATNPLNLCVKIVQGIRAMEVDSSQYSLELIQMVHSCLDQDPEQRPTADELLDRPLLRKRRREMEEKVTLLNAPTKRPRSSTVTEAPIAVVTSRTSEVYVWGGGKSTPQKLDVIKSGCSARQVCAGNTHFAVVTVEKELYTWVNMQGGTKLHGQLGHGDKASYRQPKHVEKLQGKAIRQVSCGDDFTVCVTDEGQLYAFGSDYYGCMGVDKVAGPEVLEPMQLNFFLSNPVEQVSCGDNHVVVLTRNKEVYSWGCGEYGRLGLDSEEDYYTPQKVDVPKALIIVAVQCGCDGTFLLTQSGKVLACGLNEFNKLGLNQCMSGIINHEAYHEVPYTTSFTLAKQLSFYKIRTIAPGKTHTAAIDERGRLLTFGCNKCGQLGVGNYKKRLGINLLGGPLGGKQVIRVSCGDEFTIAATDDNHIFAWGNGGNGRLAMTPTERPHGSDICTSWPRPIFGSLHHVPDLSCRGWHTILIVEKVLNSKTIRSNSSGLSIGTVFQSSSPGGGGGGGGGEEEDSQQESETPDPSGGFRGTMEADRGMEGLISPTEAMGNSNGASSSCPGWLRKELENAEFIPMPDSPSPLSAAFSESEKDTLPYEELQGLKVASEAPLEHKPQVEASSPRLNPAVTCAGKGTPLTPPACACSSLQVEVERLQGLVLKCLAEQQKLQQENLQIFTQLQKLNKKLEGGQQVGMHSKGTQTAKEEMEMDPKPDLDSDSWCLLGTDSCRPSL
# Sequence of Sphingosine kinase 1 (Homo sapiens) (Q9NYA1 whole entry): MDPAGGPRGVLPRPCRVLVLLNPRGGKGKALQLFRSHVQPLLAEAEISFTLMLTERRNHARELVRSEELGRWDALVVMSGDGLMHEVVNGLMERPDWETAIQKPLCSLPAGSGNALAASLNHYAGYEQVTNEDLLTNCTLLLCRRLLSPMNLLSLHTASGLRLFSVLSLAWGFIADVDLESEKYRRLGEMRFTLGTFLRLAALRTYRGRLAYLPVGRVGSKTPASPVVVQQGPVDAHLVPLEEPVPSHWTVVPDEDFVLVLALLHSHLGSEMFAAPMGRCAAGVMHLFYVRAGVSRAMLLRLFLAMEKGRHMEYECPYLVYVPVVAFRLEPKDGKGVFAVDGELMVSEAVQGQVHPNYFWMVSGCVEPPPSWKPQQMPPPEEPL
smiles,measurement,setting,value
CS(=O)(=O)CCNCc1ccc(-c2ccc3ncnc(Nc4ccc(OCc5ccccc5)c(Cl)c4)c3c2)o1,inhibition,[1],2.51%
same,inhibition,[2],1.2%
same,inhibition,[3],-1.85%
same,inhibition,[4],-1.12%
same,inhibition,[5],1.71%
same,inhibition,[6],-2.26%
same,inhibition,[7],2.45%
same,inhibition,[8],-1.73%
same,inhibition,[9],0.03%
same,inhibition,[10],0.17%
same,inhibition,[11],-0.15%
same,inhibition,[12],1.25%
same,inhibition,[13],2.81%
same,inhibition,[14],1.61%
same,inhibition,[15],0.43%
same,inhibition,[16],3.37%
same,inhibition,[17],-1.04%
same,inhibition,[18],0.02%
same,inhibition,[19],2.5%
same,inhibition,[20],-1.85%
